# Laboratory results as given in article PMC11062922 (Nature Chemical Biology, 2023).
# Legend:
# Design in all cases: species or system human, MV4-11 + K-562 + COLO205 + SK-N-BE2 + OVCAR-8
# AMPK-alpha2 = conditions: compound concentrations: 100 nM and 1000 nM (sheet 'Samples')
# CIT = conditions: compound concentrations: 100 nM and 1000 nM (sheet 'Samples')
# CLK2 = conditions: compound concentrations: 100 nM and 1000 nM (sheet 'Samples')
# CSNK2A1 = conditions: read-out: Kinobeads Data; compound concentrations: 100 nM and 1000 nM (sheet 'Samples'); n = 1
# CSNK2A2 = conditions: read-out: Kinobeads Data; compound concentrations: 100 nM and 1000 nM (sheet 'Samples'); n = 1
# DDR1 = conditions: compound concentrations: 100 nM and 1000 nM (sheet 'Samples')
# DDR2 = conditions: compound concentrations: 100 nM and 1000 nM (sheet 'Samples')
# DYRK1B = conditions: compound concentrations: 100 nM and 1000 nM (sheet 'Samples')
# EPHB1 = conditions: compound concentrations: 100 nM and 1000 nM (sheet 'Samples')
# [1] = test system: JAK2(JH1domain-catalytic); conditions: compound concentrations: 100 nM and 1000 nM (sheet 'Samples')
# LCK = conditions: compound concentrations: 100 nM and 1000 nM (sheet 'Samples')
# MAP3K4 = conditions: compound concentrations: 100 nM and 1000 nM (sheet 'Samples')
# MEK5 = conditions: compound concentrations: 100 nM and 1000 nM (sheet 'Samples')
# MERTK = conditions: compound concentrations: 100 nM and 1000 nM (sheet 'Samples')
# NEK2 = conditions: compound concentrations: 100 nM and 1000 nM (sheet 'Samples')
# NEK6 = conditions: compound concentrations: 100 nM and 1000 nM (sheet 'Samples')
# PKAC-beta = conditions: compound concentrations: 100 nM and 1000 nM (sheet 'Samples')
# SLK = conditions: compound concentrations: 100 nM and 1000 nM (sheet 'Samples')
# SYK = conditions: compound concentrations: 100 nM and 1000 nM (sheet 'Samples')
# TBK1 = conditions: compound concentrations: 100 nM and 1000 nM (sheet 'Samples')
# 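Further: kinobeads ε competition pulldown from cell lysate, compound preincubated 45 min at 4 °C, bound kinases quantified by LC–MS/MS relative to DMSO control.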
structure (smiles),measurement,setting,value
COc1cc(Nc2ncc3c(C)nc(-c4cc5ccccc5[nH]4)n3n2)cc(OC)c1OC [GW869516X],Kinobeads Data,AMPK-alpha2,no target
same,Kinobeads Data,CIT,no target
same,Kinobeads Data,CLK2,no target
same,potency estimated from few doses,CSNK2A1,78 nM
same,potency estimated from few doses,CSNK2A2,56 nM
same,Kinobeads Data,DDR1,no target
same,Kinobeads Data,DDR2,no target
same,Kinobeads Data,DYRK1B,no target
same,Kinobeads Data,EPHB1,no target
same,Kinobeads Data,[1],no target
same,Kinobeads Data,LCK,no target
same,Kinobeads Data,MAP3K4,no target
same,Kinobeads Data,MEK5,no target
same,Kinobeads Data,MERTK,no target
same,Kinobeads Data,NEK2,no target
same,Kinobeads Data,NEK6,no target
same,Kinobeads Data,PKAC-beta,no target
same,Kinobeads Data,SLK,no target
same,Kinobeads Data,SYK,no target
same,Kinobeads Data,TBK1,no target
